Test results taken from PubChem BioAssay (NCATS).
Inconclusive results are not listed. Entries that show only a call come without a potency. The source made the active and inactive calls. Calls follow the shape of the dose curve; as a rule, active = well fitted inhibition curve with a large enough effect; inconclusive = small, poorly fitted or top-dose-only effect; inactive = no such curve, though single readings can be large or run the other way.
Potency is read from the fitted curve at half-maximal effect.

Test: S16 Schwann cell PMP22 intronic element firefly luciferase assay (AID 624032); also: nearly all actives have a fitted effect of over 30% in size
Details: S16 rat Schwann cells, PMP22 element FLuc, 24 h; series mostly up to 57.5 µM
Excerpt: Charcot-Marie-Tooth-Association [CMTA]
National Center for Advancing Translational Sciences [NCATS]
Charcot-Marie-Tooth (CMT) disease was first characterized by Jean-Martin Charcot and Pierre Marie in France and, independently, by Howard Henry Tooth in England in 1886. CMT is one of the most common inherited neurological diseases, affecting approximately 1 in 2,500 Americans. […] The most prevalent type of CMT is known as CMT1A and caused by a duplication of the PMP22 gene which leads to over-expression of this protein. PMP22 is a glycosylated intrinsic membrane protein accounting for 2-5% of the myelin protein content, and its over-expression results in demyelination and subsequently axonal loss.
A pair of cellular transcription-based assays was developed in the S16 rat Schwann cell lines (Hai, M., et al., 2002) stably transfected with orthogonal reporters - firefly luciferase (Fluc) and beta-lactamase (beta-Lac) - whose expression is driven by an intronic regulatory element of the PMP22 gene (Jones, E.A., et al., 2011) to recapitulate endogenous expression of PMP22. The current assay employs Fluc to report on PMP22 expression. A comprehensive library of approved drugs, the NCGC Pharmaceutical Collection (Huang, R., et al., 2011), was screened in the cross-validating platform of the orthogonal reporter assays to identify drug modulators inhibitory towards PMP22 expression.
A set of counter-screens was devised to address non-specific activity of the library. An ATP-dependent CellTiter-Glo assay (developed by Promega Corp) was utilized to control cell viability. In addition, biochemical Fluc enzyme assay was performed to assess direct inhibition of the Fluc enzymatic activity.
Hai, M., Muja, N., DeVries, G.H., Quarles, R.H. and Patel, P.I. Comparative analysis of Schwann cell lines as model systems for myelin gene transcription studies. J Neurosci Res, 2002. 69(4): pp 497-508
Huang, R., Southall, N., Wang, Y., Yasgar A., Shinn P., Jadhav, A. , Nguyen, D.-T. and Austin, C.P., The NCGC pharmaceutical collection: a comprehensive resource of clinically approved drugs enabling repurposing and chemical genomics. Sci Transl Med, 2011. 3(80): p. 80ps16.
S16 Schwann cell PMP22 intronic element firefly luciferase assay
The FLuc-expressing S16 cells were seeded in white solid 1536-well plates at between 500-750 cells/4uL in DMEM medium containing 10% FBS, w/o phenol red. After overnight incubation at 37 degree Celsius/5% C02, 23 nL of compounds or DMSO were delivered to each well using a pin tool, followed by 24h-incubation at 37 degree Celsius/5% C02. Then 4 uL ONE-Glo luminescent substrate mix (Promega) was added to each well. Luminescence was measured on a ViewLux plate reader (Perkin Elmer). The % activity was determined by normalizing to the average readings of PTC124 (a positive control) - treated cells relative to DMSO-treated cells (0% Activity). The concentration-effect curves were then classified based on curve quality (r2), response magnitude and degree of measured activity.
With `CCn1cc(C(=O)O)c(=O)c2cc(F)c(N3CCNCC3)nc21` the Potency was “inactive”. With `Cc1cc(NS(=O)(=O)c2ccc(N)cc2)no1` the Potency was “inactive”. For `NC(N)=NC(N)=NCCc1ccccc1`, the Potency was “inactive”. In the case of `C[C@]12C=CC(=O)C=C1CC[C@@H]1[C@@H]2C(=O)C[C@@]2(C)[C@H]1CC[C@]2(O)C(=O)CO`, the Potency is reported as “inactive”. With `O=C(O)c1cccnc1` the Potency was “inactive”. In the case of `COc1ccc(C(=O)CC(=O)c2ccc(C(C)(C)C)cc2)cc1`, the Potency is reported as “inactive”. In the case of `CCN(C)C(=O)Oc1cccc([C@H](C)N(C)C)c1`, the Potency is reported as “inactive”. For `CC(C)NCC(O)c1ccc(NS(C)(=O)=O)cc1` (stereo not given), the Potency was “inactive”. In the case of `Oc1c(Cl)cc(Cl)c2cccnc12`, the Potency is reported as 3.61 µM (active). In the case of `Cc1ncc([N+](=O)[O-])n1CCO`, the Potency is reported as “inactive”. With `CCOc1cc(N)c(Cl)cc1C(=O)NCC1CN(Cc2ccc(F)cc2)CCO1` (stereo not given) the Potency was “inactive”. In the case of `Nc1[nH]c(=O)ncc1F`, the Potency is reported as “inactive”. For `N[C@@H](C(=O)N[C@@H]1C(=O)N2C(C(=O)O)=C(Cl)CS[C@H]12)c1ccccc1`, the Potency was “inactive”. In the case of `CNNCc1ccc(C(=O)NC(C)C)cc1`, the Potency is reported as “inactive”. For `C#CCN[C@@H]1CCc2ccccc21`, the Potency was “inactive”. For `O=c1oc2c(O)c(O)cc3c(=O)oc4c(O)c(O)cc1c4c23`, the Potency was “inactive”. For `COc1cc(NCc2ccc3nc(N)nc(N)c3c2C)cc(OC)c1OC`, the Potency was 0.455 µM (active). With `Cn1nnc2c(C(N)=O)ncn2c1=O` the Potency was “inactive”. In the case of `COc1cc2c(Nc3ccc(Br)cc3F)ncnc2cc1OCC1CCN(C)CC1`, the Potency is reported as 9.07 µM (active). With `O=C(O)c1cn(C2CC2)c2cc(N3CCNCC3)c(F)cc2c1=O` the Potency was “inactive”. For `CN(Cc1cc(Br)cc(Br)c1N)C1CCCCC1`, the Potency was 36.1 µM (active). In the case of `O=c1cc(O)c(Cl)c[nH]1`, the Potency is reported as “inactive”. For `CC1=NN(c2ccccc2)C(=O)C1`, the Potency was “inactive”. For `O=S(=O)(O)CCS`, the Potency was “inactive”. For `Cc1cccc(N(C)C(=S)Oc2ccc3ccccc3c2)c1`, the Potency was “inactive”. For `CCOC(=O)c1ccc(OC(=O)CCCCCN=C(N)N)cc1`, the Potency was “inactive”. In the case of `CNC1CCCN(c2c(F)cc3c(=O)c(C(=O)O)cn(C4CC4)c3c2OC)C1` (stereo not given), the Potency is reported as “inactive”. In the case of `Nc1nc(N)nc(-c2cc(Cl)ccc2Cl)n1`, the Potency is reported as “inactive”. In the case of `CC1=CC(=O)c2ccccc2C1=O`, the Potency is reported as 22.8 µM (active). With `Cc1nnc(NS(=O)(=O)c2ccc(N)cc2)s1` the Potency was “inactive”. With `Cc1cccc(Nc2ccncc2S(=O)(=O)NC(=O)NC(C)C)c1` the Potency was “inactive”. In the case of `C[C@@H](NCCCc1cccc(C(F)(F)F)c1)c1cccc2ccccc12`, the Potency is reported as 14.4 µM (active). For `O=NN(CCCl)C(=O)NC1CCCCC1`, the Potency was “inactive”. With `CCOC(=O)[C@H](CCc1ccccc1)N[C@H]1CS[C@H](c2cccs2)CN(CC(=O)O)C1=O` the Potency was “inactive”. With `O=P(O)(O)C(O)(Cc1cccnc1)P(=O)(O)O` the Potency was “inactive”. For `CCC(C)(C)c1ccc(CC(C)CN2C[C@@H](C)O[C@@H](C)C2)cc1` (stereo not given in full), the Potency was “inactive”. In the case of `CC(C)(C#N)c1cc(Cn2cncn2)cc(C(C)(C)C#N)c1`, the Potency is reported as “inactive”. With `CN1CCN(c2c(F)cc3c(=O)c(C(=O)O)cn(CCF)c3c2F)CC1` the Potency was “inactive”. In the case of `CC[C@H](NC(C)C)[C@H](O)c1ccc(O)c2[nH]c(=O)ccc12`, the Potency is reported as “inactive”. For `C1CCC(C(CC2CCCCN2)C2CCCCC2)CC1` (stereo not given), the Potency was 32.2 µM (active).
